Laboratory results reported in the supplement of paper PMC6089552.
The whole screen tested about 3,200 compounds, of which about 300 (9.4%) showed activity. The entries come from a sample that favours actives as a whole.

System: A673/TR/shEF
Assay: cell viability (LOESS-normalised, relative to median of negative controls) (log2 ratio); higher = more viable cells (less compound effect), active = hit call of the paper (over 3 MAD below the median)
Conditions: treatment time: 72 h
How it was run: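 A673/TR/shEF Ewing sarcoma cells (1,500 per well, 384-well plates) were grown with or without doxycycline to induce EWS-FLI1 shRNA knockdown, starting 24 h before compounds. Library compounds at two or more concentrations, with DMSO controls, were added for three days. Cell viability was read by CellTiter-Glo luminescence on an Envision reader, then LOESS-corrected per plate, divided by the median of negative controls and log2-transformed. Hits were wells at least three median absolute deviations from the median of all screened wells.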

[1] = 0.25 µM, library screen: screen1, EWS-FLI1 expression: high (no doxycycline)
[2] = 0.25 µM, library screen: screen1, EWS-FLI1 expression: low (doxycycline-induced shRNA knockdown)
[3] = 2.5 µM, library screen: screen1, EWS-FLI1 expression: high (no doxycycline)
[4] = 2.5 µM, library screen: screen1, EWS-FLI1 expression: low (doxycycline-induced shRNA knockdown)
[5] = 0.25 µM, library screen: screen2, EWS-FLI1 expression: high (no doxycycline)
[6] = 0.25 µM, library screen: screen2, EWS-FLI1 expression: low (doxycycline-induced shRNA knockdown)
[7] = 2.5 µM, library screen: screen2, EWS-FLI1 expression: high (no doxycycline)
[8] = 2.5 µM, library screen: screen2, EWS-FLI1 expression: low (doxycycline-induced shRNA knockdown)
[9] = 0.103 µM, library screen: screen3, EWS-FLI1 expression: high (no doxycycline)
[10] = 0.103 µM, library screen: screen3, EWS-FLI1 expression: low (doxycycline-induced shRNA knockdown)
[11] = 0.308 µM, library screen: screen3, EWS-FLI1 expression: high (no doxycycline)
[12] = 0.308 µM, library screen: screen3, EWS-FLI1 expression: low (doxycycline-induced shRNA knockdown)
[13] = 0.926 µM, library screen: screen3, EWS-FLI1 expression: high (no doxycycline)
[14] = 0.926 µM, library screen: screen3, EWS-FLI1 expression: low (doxycycline-induced shRNA knockdown)
[15] = 2.8 µM, library screen: screen3, EWS-FLI1 expression: high (no doxycycline)
[16] = 2.8 µM, library screen: screen3, EWS-FLI1 expression: low (doxycycline-induced shRNA knockdown)
[17] = 8.3 µM, library screen: screen3, EWS-FLI1 expression: high (no doxycycline)
[18] = 8.3 µM, library screen: screen3, EWS-FLI1 expression: low (doxycycline-induced shRNA knockdown)
[19] = 25 µM, library screen: screen3, EWS-FLI1 expression: high (no doxycycline)
[20] = 25 µM, library screen: screen3, EWS-FLI1 expression: low (doxycycline-induced shRNA knockdown)

Measured: cell viability (log2)

C=C1CCC2OC2(C)CCC2C1CC2(C)C (stereo not drawn)
inactive: [1] 0.0308 | [2] 0.0474 | [3] 0.104 | [4] 0.0209

COc1ccc2c(c1OC)C(=O)O[C@H]2[C@@H]1c2ccccc2CCN1C
inactive: [1] 0.0344 | [2] 0.0398 | [3] 0.0365 | [4] -0.0658

CCC(C)C(NC)C(=O)O (stereo not drawn)
inactive: [1] 0.07 | [2] 0.0975 | [3] 0.13 | [4] -0.0496

COc1ccc(S(=O)(=O)N(CCO)c2ccccc2CN(C)C/C=C/c2ccc(Cl)cc2)cc1
inactive: 0.025 µM, library screen: screen1, EWS-FLI1 expression: high (no doxycycline) 0.202 | 0.025 µM, library screen: screen1, EWS-FLI1 expression: low (doxycycline-induced shRNA knockdown) -0.0138 | [1] 0.226 | [2] 0.0804 | [4] -0.0574
active: [3] -0.284 | 25 µM, library screen: screen1, EWS-FLI1 expression: high (no doxycycline) -1.32 | 25 µM, library screen: screen1, EWS-FLI1 expression: low (doxycycline-induced shRNA knockdown) -0.531

COc1cccc(NC(=O)/C=C/c2ccc(Cl)cc2)c1
inactive: [5] 0.303 | [6] 0.124 | [7] 0.272 | [8] 0.108

CC(=O)OCC(OC(C)=O)C(OC(C)=O)C(OC(C)=O)C(OC(C)=O)C(COC(C)=O)OC(C)=O (stereo not drawn)
inactive: [1] 0.1 | [2] 0.086 | [3] 0.176 | [4] -0.0056

CCn1cc(C(=O)O)c(=O)c2ccc(Cc3ccccc3)nc21
inactive: [5] 0.215 | [6] 0.061 | [7] 0.162 | [8] 0.124

COc1cc(CN2CCN(Cc3ccc([N+](=O)[O-])cc3)CC2)c([N+](=O)[O-])cc1OC
inactive: [1] 0.132 | [2] 0.09 | [3] 0.0515 | [4] 0.104

CC1(C)C[C@@H]2C(=O)CC[C@@H]3O[C@]3(C)CC[C@H]21
inactive: [1] 0.14 | [2] 0.0852 | [3] 0.132 | [4] 0.0776

CC1=C2C(=CO[C@H](C)[C@H]2C)C(=O)C(C(=O)O)=C1O
inactive: [1] 0.0243 | [2] 0.0421 | [3] 0.12 | [4] 0.0982

Cc1c(OCC(F)(F)F)ccnc1C[S+]([O-])c1nc2ccccc2[nH]1 (stereo not drawn)
active: [19] -0.241
inactive: [9] 0.0918 | [10] 0.101 | [1] 0.136 | [2] 0.0633 | [5] 0.166 | [6] 0.0843 | [11] 0.0516 | [12] 0.0264 | [13] 0.0709 | [14] 0.0884 | [3] 0.133 | [4] 0.126 | [7] 0.122 | [8] 0.0984 | [15] 0.0259 | [16] 0.0107 | [17] -0.0254 | [18] 0.0817 | [20] 0.0393

COc1ccc2nc([S+]([O-])Cc3ncc(C)c(OC)c3C)[nH]c2c1 (stereo not drawn)
inactive: [9] 0.0555 | [10] 0.0372 | [11] -0.0266 | [12] 0.0199 | [13] -0.0106 | [14] 0.0522 | [15] -0.0439 | [16] 0.0389 | [17] -0.0449 | [18] 0.0231 | [19] -0.03 | [20] -0.014

COc1ccc2nc([S@@+]([O-])Cc3ncc(C)c(OC)c3C)[nH]c2c1
inactive: [9] 0.0353 | [10] -0.0468 | [11] 0.00454 | [12] 2e-05 | [13] -0.0308 | [14] -0.0128 | [15] -0.0416 | [16] 0.00305 | [17] 0.0504 | [18] 0.0301 | [19] -0.0361 | [20] -0.0116

COC(=O)C[C@H]1C(C)(C)[C@@H](OC(C)=O)[C@@H]2CC3C4CC(=O)O[C@@H](c5ccoc5)[C@]4(C)CCC3[C@@]1(C)C2=O (stereo partly drawn)
inactive: [1] 0.0705 | [2] 0.0161 | [3] 0.14 | [4] 0.112

C=C1CCC(=O)C(C)CCC2C1CC2(C)C (stereo not drawn)
inactive: [1] 0.0584 | [2] -0.00925 | [3] 0.119 | [4] -0.105

COc1ccc(-c2oc3cc(O[C@@H]4O[C@H](CO)[C@@H](O)[C@H](O)[C@H]4O)c(OC)c(O)c3c(=O)c2OC)cc1O
inactive: [1] 0.0438 | [2] 0.127 | [3] 0.0949 | [4] 0.0982

O=C(O)C1CN(CCCP(=O)(O)O)CCN1 (stereo not drawn)
inactive: [5] 0.0853 | [6] 0.0707 | [7] 0.0988 | [8] 0.109

Cc1cccc(C)c1NC(=O)C[N+](C)(C)C
inactive: [5] 0.174 | [6] 0.0998 | [7] 0.0786 | [8] 0.0656

CCN(CC)CC(=O)Nc1c(C)cccc1C
active: [19] -0.278
inactive: [9] 0.148 | [10] 0.0138 | [1] 0.147 | [2] 0.00307 | [5] 0.111 | [6] 0.106 | [11] 0.0507 | [12] 0.127 | [13] 0.13 | [14] 0.0501 | [3] 0.157 | [4] 0.131 | [7] 0.0975 | [8] 0.0477 | [15] 0.00489 | [16] 0.0234 | [17] 0.0246 | [18] 0.018 | [20] 0.0253

CC[N+](CC)(CC)CC(=O)Nc1c(C)cccc1C
inactive: [5] 0.105 | [6] 0.169 | [7] 0.0372 | [8] 0.0518

CC1(C)Oc2ccc3ccc(=O)oc3c2C[C@H]1O
inactive: [1] 0.0366 | [2] -0.00203 | [3] 0.0909 | [4] 0.0204

COC(=O)c1c(C)cc(OC(=O)c2c(C)cc(O)c(CO)c2O)c(C)c1O
inactive: [1] 0.129 | [2] 0.0318 | [3] 0.139 | [4] 0.0883

NC[C@@H]1O[C@H](O[C@H]2[C@@H](O)[C@H](O[C@@H]3[C@@H](O)[C@H](N)C[C@H](N)[C@H]3O[C@H]3O[C@H](CO)[C@@H](O)C[C@H]3N)O[C@@H]2CO)[C@H](N)[C@@H](O)[C@@H]1O[C@H]1O[C@H](CO)[C@@H](O)[C@H](O)[C@@H]1O
inactive: [1] 0.156 | [2] 0.0397 | [3] 0.0315 | [4] 0.0591

Cc1cc(=O)c2c(O)c3c(cc2o1)OCC(C)CC3 (stereo not drawn)
inactive: [1] 0.0148 | [2] 0.14 | [3] 0.0878 | [4] 0.127
